Assay outcomes deposited in PubChem BioAssay by National Center for Advancing Translational Sciences (NCATS).
Rows were chosen to be rich in hits. Some 11% of all compounds tested hit in one or more screens of this group.
HCV inh = HCV inhibition | Huh7.5.1 HCVcc-Cre infection, luciferase reporter, 44 h | Potency, µM (series often up to 41.8 µM), without a hit: at the top dose activity change, negative = inhibition, most hits filed as inhibitors | actives 3.4% (n = 340,000); note: % is set by controls: 0 for no effect and ±100 for the full control effect
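Infectious HCVcc-Cre (~0.5 moi) was added to cells just after compound, with cells seeded 4 h earlier at 1,000 per well. Luciferase activity after 44 h culture reported infection; substrate was incubated 15 min at room temperature before reading.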
VACV Venus inh = vaccinia inhibition (Venus reporter); actives 0.46% (n = 330,000); AID 720580; Vaccinia virus Venus reporter expression, fluorescence; Potency, µM (doses to about 36.5 µM), without a hit: at the highest dose activity change, negative = inhibition, actives largely listed as inhibitors; calls by dose curve; tested in A549 cells; note: % is set by controls: 0 for no effect and ±100 for the full control effect; nearly all actives have a fitted effect of over 30% in size
Pf growth 96h = P. falciparum growth inhibition at 96 hour, primary screen for plastid delayed-death inhibitors. P. falciparum luciferase reporter growth, 96 h. Potency, µM (highest dose often 28.7 µM), without a hit: at the highest dose activity change, negative = inhibition, most hits filed as inhibitors. actives 6.9% (n = 320,000). AID 504834; note: % is set by controls: 0 for no effect and ±100 for the full control effect
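P. falciparum expressing integrated firefly luciferase, in erythrocytes at 2% hematocrit, 0.05% parasitemia, incubated with compounds 96 h at 37 C, 5% CO2. Growth inhibition read as loss of luminescence; two-generation exposure targets delayed-death apicoplast inhibitors.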
Pf growth 48h = inhibits P. falciparum growth in the first generation, 48 h | Potency, µM (top dose mostly 28.7 µM), without a hit: at the highest dose activity change, negative = inhibition, hits mostly inhibitors | actives 5.9% (n = 310,000) | P. falciparum luciferase growth in erythrocytes, 48 h | AID 504832; note: % is set by controls: 0 for no effect and ±100 for the full control effect
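Luciferase-expressing P. falciparum in infected erythrocytes (2% hematocrit, 0.1% parasitemia final) in RPMI 1640/0.5% Albumax were exposed to compound for 48 hours at 37 C, 5% CO2; growth read as luminescence.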
NS1 inh = blocks influenza NS1 protein function; Potency, µM (titrated, usually from 46.1 µM), for inactives: at the highest dose activity, positive = more growth; actives 0.4% (n = 270,000); AID 2326; calls by dose curve; note: actives are rising curves; nearly all actives have a fitted effect of over 50% in size
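OD600 was taken as the measure of yeast growth restored by compound in an NS1-expressing S. cerevisiae strain. Cells had been washed out of glucose medium and diluted 1:100 into galactose -URA medium, pH 6.0.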
VACV mCherry inh = inhibitors of vaccinia virus infection (mCherry reporter signal). Vaccinia virus mCherry reporter infection, fluorescence. Potency, µM (top dose mostly 36.5 µM), without a hit: top-dose activity change, negative = inhibition, most hits filed as inhibitors. actives 0.63% (n = 310,000). AID 720579; calls by dose curve; tested in A549 cells; note: % is set by controls: 0 for no effect and ±100 for the full control effect; nearly all actives have a fitted effect of over 35% in size
An asterisk follows results filed as active. Unless noted, calls come from the whole dose curve; as a rule, active = well fitted inhibition curve with a large enough effect; inconclusive = small, poorly fitted or top-dose-only effect, or another doubt; inactive = no such curve, though single readings can be large or run the other way. Potency is the fitted concentration of half-maximal effect.

Screening Cc1cccc(COC[C@H](Cc2ccccc2)N2CCN(C(=O)c3cccc(C)c3)CCC2=O)c1 returned VACV Venus inh -12% and VACV mCherry inh 14%.
For Cc1cccc2sc(NNC(=O)c3ccc(S(=O)(=O)N4CCCC(C)C4)cc3)nc12 (stereo not drawn) the results were HCV inh 2.8µM*, VACV Venus inh inconclusive, Pf growth 96h 39%, Pf growth 48h 31%, NS1 inh -12% and VACV mCherry inh inconclusive.
For CN1CCN(c2cc(-c3cc(O)c4ncccc4c3)ccn2)CC1 the results were Pf growth 96h inconclusive and Pf growth 48h 12µM*.
CCOc1ccc(Cl)cc1C(c1c(C)[nH][nH]c1=O)c1c(C)[nH][nH]c1=O was read as HCV inh 15%, VACV Venus inh -6%, Pf growth 96h -8%, Pf growth 48h 10%, NS1 inh 20% and VACV mCherry inh -5%.
C[n+]1cc(C(=O)N2CCCCC2)ccc1/C=C/c1c[nH]c2ccccc12 was read as HCV inh 4%, VACV Venus inh 56%, Pf growth 96h 0.41µM*, Pf growth 48h inconclusive, NS1 inh 9% and VACV mCherry inh inconclusive.
Cc1ccc(NC(=O)C(=O)NCCN2CCN(Cc3ccc([N+](=O)[O-])cc3)CC2)cc1 was read as HCV inh inconclusive, VACV Venus inh -1%, Pf growth 96h 0.47µM*, Pf growth 48h 13%, NS1 inh 5% and VACV mCherry inh -9%.
For CC(=O)C1=C(C)NC(SCC(=O)c2ccc(C)cc2)=C(C#N)C1c1ccco1 (stereo not drawn) the results were HCV inh 7.1µM*, Pf growth 96h 6.6µM*, Pf growth 48h 9.3µM* and NS1 inh -51%.
For CC1(C)CC(=O)c2cc(C(=O)NCc3ccco3)c(=O)n(-c3ccc(Cl)cc3)c2C1 the results were HCV inh 0%, VACV Venus inh -14%, Pf growth 96h 18%, Pf growth 48h inconclusive, NS1 inh 2% and VACV mCherry inh inactive.
Screening O=C(NCC1CCCO1)c1cnc(Cl)c(Cl)c1 (stereo not drawn) returned HCV inh 3%, VACV Venus inh -15%, Pf growth 96h 5%, Pf growth 48h inconclusive, NS1 inh -5% and VACV mCherry inh inactive.
COc1ccc(C(=O)Nc2cc(Cl)ccc2N2CCOCC2)cc1S(=O)(=O)N1CCOCC1 was read as HCV inh inconclusive, VACV Venus inh -8%, Pf growth 96h inconclusive, Pf growth 48h 10µM* and VACV mCherry inh -16%.
`CC(C)(C)c1ccc(CSc2ccc(S(=O)(=O)N3CCOCC3)cn2)cc1` gave HCV inh 10µM*, Pf growth 96h inconclusive and Pf growth 48h 10µM*.
`O=C(Nc1ccccc1)[C@@H]1CCCN1S(=O)(=O)c1ccc(Cl)cc1` gave HCV inh -1%, VACV Venus inh -1% and VACV mCherry inh inactive.
COc1cc(NC(=O)c2cc(OC)c(OC)c(OC)c2)c(OC)cc1NC(=O)CN1CCCCC1 was read as HCV inh 2.5µM*, VACV Venus inh -5%, Pf growth 96h -1%, Pf growth 48h inconclusive and NS1 inh -9%.
`COc1ccc(C2c3cc(OC)c(OC)cc3CCN2C(=O)c2ccccc2)cc1OC` (stereo not drawn) gave HCV inh 11%, VACV Venus inh -26%, Pf growth 96h 2.1µM*, Pf growth 48h inconclusive, NS1 inh 3% and VACV mCherry inh 6%.
Screening Cc1ccc(N(CC(=O)NC2CCCCC2)C(=O)CNC(=O)c2ccco2)cc1F returned HCV inh -25%, VACV Venus inh -4%, Pf growth 96h 9%, Pf growth 48h -21%, NS1 inh 0% and VACV mCherry inh -4%.
`CC(C)n1nccc1N(Cc1ccc(Br)cc1)S(=O)(=O)c1ccccc1` gave HCV inh -15%, VACV Venus inh -13%, Pf growth 96h 5.2µM*, Pf growth 48h 13µM*, NS1 inh -70% and VACV mCherry inh -1%.
CN(C)S(=O)(=O)N1CCC(n2nccc2NC(=O)CCc2ccccc2)CC1 was read as HCV inh 8%, VACV Venus inh -9%, Pf growth 96h 25%, Pf growth 48h 9%, NS1 inh -7% and VACV mCherry inh -8%.
